Measured values as given in PubChem BioAssay AID504339 (National Center for Advancing Translational Sciences (NCATS), 2011).
Out of some 390,000 compounds screened, about 17,000 (4.4%) were called active. Not shown: some 8% with an inconclusive outcome. The list comes from a sample in which actives are over-represented; it also holds similar structures and randomly drawn compounds. Values without a mark were called inactive. Calls come from the whole dose curve; as a rule, active = well fitted inhibition curve with a large enough effect; inconclusive = small, poorly fitted or top-dose-only effect; inactive = no such curve, though single readings can be large or run the other way.

Target: Lysine-specific demethylase 4A (Homo sapiens) (UniProt O75164)
Assay: qHTS Assay for Inhibitors of JMJD2A-Tudor Domain; note: nearly all actives have a fitted effect of over 50% in size
Conditions: AlphaScreen JMJD2A-Tudor / H3K4me3 peptide binding; series mostly up to 114 µM; activity change, negative = inhibition: at the top concentration
% is set by controls: 0 for no effect and ±100 for the full control effect; potency is the fitted concentration of half-maximal effect.

Chain of Lysine-specific demethylase 4A (Homo sapiens) (O75164 whole entry, looked up, the tested form may be a part): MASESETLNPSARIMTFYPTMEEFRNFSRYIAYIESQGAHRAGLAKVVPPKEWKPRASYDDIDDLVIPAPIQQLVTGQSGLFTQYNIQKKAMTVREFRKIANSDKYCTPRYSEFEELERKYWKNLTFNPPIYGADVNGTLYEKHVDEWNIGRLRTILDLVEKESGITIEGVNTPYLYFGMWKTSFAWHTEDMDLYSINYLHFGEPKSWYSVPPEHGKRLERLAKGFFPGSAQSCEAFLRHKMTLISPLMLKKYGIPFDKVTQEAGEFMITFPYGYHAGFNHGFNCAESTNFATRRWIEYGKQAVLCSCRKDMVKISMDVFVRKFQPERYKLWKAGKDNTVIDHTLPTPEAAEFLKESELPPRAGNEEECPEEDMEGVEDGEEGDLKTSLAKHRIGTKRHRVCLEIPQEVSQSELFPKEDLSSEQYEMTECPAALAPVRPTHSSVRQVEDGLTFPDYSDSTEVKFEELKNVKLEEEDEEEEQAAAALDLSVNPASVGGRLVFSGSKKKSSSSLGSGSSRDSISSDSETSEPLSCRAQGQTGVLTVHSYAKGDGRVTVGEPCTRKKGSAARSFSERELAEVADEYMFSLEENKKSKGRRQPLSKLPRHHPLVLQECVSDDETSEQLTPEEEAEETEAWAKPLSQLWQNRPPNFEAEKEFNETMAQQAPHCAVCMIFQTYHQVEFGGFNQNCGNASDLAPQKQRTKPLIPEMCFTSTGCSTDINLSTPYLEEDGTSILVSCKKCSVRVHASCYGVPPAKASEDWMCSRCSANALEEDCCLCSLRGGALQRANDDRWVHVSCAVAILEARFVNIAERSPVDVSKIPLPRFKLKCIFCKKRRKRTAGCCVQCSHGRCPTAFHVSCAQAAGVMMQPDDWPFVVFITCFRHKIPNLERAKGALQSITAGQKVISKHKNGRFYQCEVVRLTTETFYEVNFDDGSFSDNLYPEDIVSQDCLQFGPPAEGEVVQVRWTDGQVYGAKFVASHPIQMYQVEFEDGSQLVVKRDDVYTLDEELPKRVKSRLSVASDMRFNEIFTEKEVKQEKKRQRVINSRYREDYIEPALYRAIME

SMILES | activity change, negative = inhibition [%] | Potency
Cc1ccc(-c2onc(C)c2C)cc1S(=O)(=O)Nc1ccccn1 | -2.92 | –
CCOc1ccccc1NC(=O)Cn1c(=O)n(Cc2ccco2)c(=O)c2sc3ccccc3c21 | -20.5 | –
CCOC(=O)N1CCN(CCC(=O)Nc2cc(OC)ccc2OC)CC1 | -18.9 | –
CCC1CCCCN1Cc1c(O)ccc2c(=O)c(Oc3ccccc3Cl)c(C(F)(F)F)oc12 (centres undefined) | -3.78 | –
COc1cc(/C=N/Nc2ccc(C)cc2)cc(Br)c1O | – | 50.1 µM (active)
CCOc1cc(/C=N/Nc2cc(C)nc3ccc(C)cc23)ccc1O | -3.74 | –
COc1cc(NC(=O)c2cc(C3CC3)nc3c2c(C)nn3-c2ccccc2)cc(OC)c1 | -10.4 | –
CN(C(=O)CCN1C(=O)/C(=C/c2ccccc2F)SC1=S)C1CCS(=O)(=O)C1 (centres undefined) | -19.3 | –
Cc1cccc(NC(=O)CSCC(=O)Nc2nnc(C3CC3)s2)c1 | -2.27 | –
O=C(Nc1ccc(F)cc1F)c1ccc2c(=O)n3c(nc2c1)CCCCC3 | -4.44 | –
COc1ccc(OC)c(CN2CCN(C(=O)CNC(=O)c3cc(C)cc(C)c3)CC2)c1 | -18.2 | –
CC(C)Cc1nc(N2CCOCC2)c(C#N)c2c1CCC2 | 60.8 | –
Cc1ccc(OCCCC(=O)N2CCOCC2)c(C)c1 | 6.76 | –
COc1ccc(C)cc1N(CC(=O)N1CCC(C)CC1)S(=O)(=O)c1ccc(C)cc1 | -29.4 | –
CC1CN(CCOc2ccccc2[N+](=O)[O-])CC(C)O1 (centres undefined) | – | 22.4 µM (active)
Cc1ccc(-c2nn3c(=O)cc(CN4CCN(S(=O)(=O)c5ccc(Cl)cc5)CC4)nc3s2)cc1 | -0.325 | –
COc1ccc(/C=C/c2noc(-c3ccccc3O)n2)cc1OC | -1.37 | –
COc1ccccc1-c1nnc(NC(=O)c2cccc(N3C(=O)CCC3=O)c2)o1 | – | 35.5 µM (active)
O=c1c2cccnc2n(Cc2cccc(F)c2)c(=O)n1Cc1ccccc1Cl | 7.27 | –
Cc1ccc(OCC(O)CN2CCN(CC(O)COc3ccc(C)cc3Cl)CC2)c(Cl)c1 (centres undefined) | 4.49 | –
CCOc1ccc(N(C)Cc2cc(=O)oc3ccc(OC)cc23)cc1 | – | 14.1 µM (active)
Cc1ccc(C)c(N2CCN(C(c3ccccc3)c3nnc(-c4ccccc4)o3)CC2)c1 (centres undefined) | -24.7 | –

SMILES | activity change, negative = inhibition [%] | Potency
CCc1cnc2c(c1SCC(=O)N1CCC(C)CC1)c(=O)n(C)c(=O)n2C | -9.42 | –
CCC(=O)N1N=C(c2ccc(OC)cc2)CC1c1cn(-c2ccccc2)nc1-c1cccs1 (centres undefined) | -8.58 | –
COc1ccc(C2C(C#N)=C(N)Oc3cc(N)ccc32)cc1OC (centres undefined) | -20.1 | –
CC1(C)C2CCC1(C)C(OC(=O)c1ccc(O)cc1)C2 (centres undefined) | -15 | –
COc1ccc(CC(=O)Nc2ccccc2NC(=O)c2ccco2)cc1OC | 6.04 | –
CCc1ccc(NC(=O)CCCc2nnc3n(CCCOC)c(=O)c4sccc4n23)cc1 | -16.5 | –
Cc1cc(C=O)c(C)n1-c1ccc(NC2CCCCC2)c([N+](=O)[O-])c1 | – | 17.8 µM (active)
CCCCNc1ccc(-c2nc(-c3ccncc3)no2)cc1[N+](=O)[O-] | -17.5 | –
COCCCn1c(Cc2csc(Nc3cccc(Cl)c3)n2)nnc1SCC(=O)OC1CCCCC1 | – | 44.7 µM (active)
N#CN1CCC(NS(=O)(=O)c2cccc(F)c2)C1 (centres undefined) | -4.11 | –
O=S(=O)(N/N=C\c1cccn1-c1ccccc1)c1ccc2ccccc2c1 | – | 50.1 µM (active)
S=c1[nH]ccn1-c1ccc(Cl)cc1 | – | 10 µM (active)
CCc1nc2ccc(C(=O)N3CCN(c4cc(Cl)ccc4C)CC3)cc2nc1CC | -25.3 | –
CC(Sc1nnc2c(n1)C1CCC2(C)C1(C)C)C(=O)Nc1ccccc1 (centres undefined) | -11.3 | –
COc1ccccc1CNC(=O)C(=O)NCC(c1ccco1)S(=O)(=O)c1ccc(F)cc1 (centres undefined) | -5.52 | –
O=C(CSc1oc(-c2ccco2)nc1S(=O)(=O)c1ccc(Cl)cc1)c1ccccc1 | -29 | –
O=C(OCC#CCSc1nnc(-c2ccco2)o1)c1ccc(F)cc1 | 23.8 | –
CCCCNC(=O)CSc1nccn1Cc1ccccc1 | -23.6 | –
COc1ccc2c(c1)c(=O)c(S(=O)(=O)c1ccc(F)cc1)cn2CC(=O)Nc1ccc(C)cc1C | -15.6 | –
CCOc1ccc(CCNC(=O)c2csc3c2CCCCC3)cc1 | -11.6 | –
CCN(CC)c1cc(NC2CCCCC2)c2c3c(onc13)-c1ccccc1C2=O | – | 8.91 µM (active)
Oc1oc(-c2ccccc2Br)nc1/C=N/c1ccccn1 | -28.1 | –

SMILES | activity change, negative = inhibition [%] | Potency
Cc1ccc(-n2c(SCC(=O)Nc3cccc(F)c3)nc3c(oc4ccccc43)c2=O)cc1C | -10.9 | –
CN(Cc1ccccc1)S(=O)(=O)c1ccc(F)c(C(=O)Nc2cccc(Cl)c2Cl)c1 | -7.03 | –
O=C(c1ccc2c(=O)n(Cc3ccco3)c(=S)[nH]c2c1)N1CCCC1 | -18.4 | –
Oc1ccc(N=Nc2nccs2)c(O)c1 | – | 35.5 µM (active)
c1ccc2c(CCN3CCNC[C@H]3Cc3cccc4ccccc34)cccc2c1 | – | 56.2 µM (active)
O=C1CSC2(C(=O)N(Cc3ccccc3)c3ccccc32)N1c1cccc(F)c1 (centres undefined) | -8.97 | –
Cc1cc(NC(=O)CCC(=O)N(CC(=O)NCC2CCCO2)c2ccccc2)no1 (centres undefined) | -10.2 | –
COc1ccc(CCNC(=O)CCCn2c(=O)c3ccccc3n(Cc3ccc(C)cc3)c2=O)cc1OC | 6.14 | –
Cc1ccc(Nc2nc3ccccc3nc2-n2nc(C)cc2C)c(Cl)c1 | 51 | –
C[N+]1(CCNC(=O)/C=N/O)CCCCC1 | – | 50.1 µM (active)
CCOC(=O)c1cccc(NC(=O)C(Cc2ccccc2)NS(=O)(=O)c2cccc3nsnc23)c1 (centres undefined) | -25.7 | –
Cc1cc(C)cc(OCC(=O)Nc2nc(-c3ccc(F)cc3)ns2)c1 | -24.2 | –
Cc1ccc(NC(=O)CCC(=O)N/N=C/c2ccco2)c(C)c1 | -15 | –
COc1ccc(Cl)cc1NC(=O)C(C)Sc1nc2c(c(=O)[nH]1)CCCC2 (centres undefined) | -10.9 | –
CCCc1cc(=O)oc2c(C)c(O)c(CN3CCCCC3)cc12 | -15.6 | –
Cc1cc(-c2ccccc2)n2nc(-c3ccccc3)cc2n1 | 260 | –
Cc1ccc(-c2nn(-c3ccccc3)cc2/C=C2\SC(=S)N(CCCCCC(=O)O)C2=O)o1 | – | 14.1 µM (active)
O=C(COC(=O)c1ccccc1F)Nc1cc(S(=O)(=O)N2CCOCC2)ccc1N1CCCC1 | -19.7 | –
Cc1cc(-c2ccc(C)c(S(=O)(=O)N3c4ccccc4CC3C)c2)on1 (centres undefined) | 11.7 | –
Cc1oc2c(C)c3oc(=O)c(CC(=O)N[C@@H](CC(C)C)C(=O)N[C@@H](Cc4ccccc4)C(=O)O)c(C)c3cc2c1C | – | 56.2 µM (active)
